The supplement of paper PMC8007513
Counter-ions that a name gives are not always drawn. ± gives the standard error. Screen size: about 1,300 compounds; about 130 (10%) showed an effect of 50% or more. The sample holds strong results, similar compounds and a random draw of the others, so the mix is not that of the screen.

Test system: Trichoderma virens ATCC 9645
Assay: growth yield (OD600) with compound + IPBC relative to untreated control; higher = less growth inhibition
Details: compound concentration: 100 uM, IPBC concentration: 200 ng/ml
How it was run: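 For each 96-well plate, 100 μl aliquots were prepared with Trichoderma virens ATCC 9645 spores suspended at 15,000 spores ml^−1 in potato dextrose broth. The spores had been harvested from potato dextrose agar plates after 7 days. Library compounds were present at 100 μM final, some wells also receiving a biocide at 200 ng ml^−1, and plates were grown at 30 °C with OD600 read on a BioTek EL800 at 40 h and 72 h. Reported growth, relative to the control lacking both agents, is the mean of duplicate screens.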

Row | SMILES | growth yield (40 h) [%] | growth yield (72 h) [%]
1 | COC1=CC(=O)C[C@@H](C)[C@]12Oc1c(Cl)c(OC)cc(OC)c1C2=O [Griseofulvin] + CCCCNC(=O)OCC#CI [3-iodo-2-propynyl butylcarbamate (IPBC)] | 48.8 ± 3.6 | 85.2 ± 1.1
2 | CCC(=O)O[C@@H](O[P@](=O)(CCCCc1ccccc1)CC(=O)N1C[C@H](C2CCCCC2)C[C@H]1C(=O)O)C(C)C [Fosinopril] + CCCCNC(=O)OCC#CI [3-iodo-2-propynyl butylcarbamate (IPBC)] | 86.9 ± 9.1 | 94.8 ± 7.3
3 | O=C(CCCN1CCC2(CC1)C(=O)NCN2c1ccccc1)c1ccc(F)cc1 [Spiperone] + CCCCNC(=O)OCC#CI [3-iodo-2-propynyl butylcarbamate (IPBC)] | 77.8 ± 2.9 | 90.4 ± 0.21
4 | Cc1cc(CC(=O)O)n(C)c1C(=O)c1ccc(Cl)cc1 [Zomepirac sodium salt] + CCCCNC(=O)OCC#CI [3-iodo-2-propynyl butylcarbamate (IPBC)] | 89.59 ± 0.64 | 92.4 ± 2.2
5 | O=C(O)CCc1nc(-c2ccccc2)c(-c2ccccc2)o1 [Oxaprozin] + CCCCNC(=O)OCC#CI [3-iodo-2-propynyl butylcarbamate (IPBC)] | 72.7 ± 4.5 | 85.47 ± 0.73
6 | CCOC(=O)c1ccc(C#Cc2ccc3c(c2)C(C)(C)CCS3)nc1 [Tazarotene] + CCCCNC(=O)OCC#CI [3-iodo-2-propynyl butylcarbamate (IPBC)] | 81.2 ± 2.7 | 91.6 ± 1.4
7 | COc1cc2c(c(OC)c1OC)-c1ccc(OC)c(=O)cc1[C@@H](NC(C)=O)CC2 [Colchicine] + CCCCNC(=O)OCC#CI [3-iodo-2-propynyl butylcarbamate (IPBC)] | 88.5 ± 6.8 | 92.9 ± 1.7
8 | CCCCNc1ccc(C(=O)OCCN(C)C)cc1 + CCCCNC(=O)OCC#CI [3-iodo-2-propynyl butylcarbamate (IPBC)] | 81.5 ± 1.4 | 88.2 ± 0.32
9 | O=C(O)c1cccnc1Nc1cccc(C(F)(F)F)c1 [Niflumic acid] + CCCCNC(=O)OCC#CI [3-iodo-2-propynyl butylcarbamate (IPBC)] | 63.9 ± 2.9 | 85.2 ± 3.1
10 | C[N+](C)(CCOc1ccccc1)Cc1ccccc1.O=C([O-])c1cc2ccccc2cc1O [Bephenium hydroxynaphthoate] + CCCCNC(=O)OCC#CI [3-iodo-2-propynyl butylcarbamate (IPBC)] | 63.5 | 85.3 ± 2.4
11 | CC(CCc1ccccc1)NC(C)C(O)c1ccc(O)cc1 (configuration not stated) [Nylidrin] + CCCCNC(=O)OCC#CI [3-iodo-2-propynyl butylcarbamate (IPBC)] | 95.3 ± 2.9 | 96.59 ± 0.1
12 | CCCN(CCC)S(=O)(=O)c1ccc(C(=O)O)cc1 [Probenecid] + CCCCNC(=O)OCC#CI [3-iodo-2-propynyl butylcarbamate (IPBC)] | 81.5 ± 4.9 | 86.1 ± 0.73
13 | C#CCN[C@@H]1CCc2ccccc21 [Rasagiline] + CCCCNC(=O)OCC#CI [3-iodo-2-propynyl butylcarbamate (IPBC)] | 84.5 ± 1.3 | 85.6 ± 1.1
14 | COC1=C(OC)C(=O)C(CCCCCCCCCCO)=C(C)C1=O [Idebenone] + CCCCNC(=O)OCC#CI [3-iodo-2-propynyl butylcarbamate (IPBC)] | 49.1 ± 8.1 | 73.9 ± 4.5
15 | NC(=O)N1c2ccccc2C=Cc2ccccc21 [Carbamazepine] + CCCCNC(=O)OCC#CI [3-iodo-2-propynyl butylcarbamate (IPBC)] | 92.8 ± 1.9 | 93.8 ± 1.1
16 | O=C(CCCN1CCC(O)(c2ccc(Cl)cc2)CC1)c1ccc(F)cc1 [Haloperidol] + CCCCNC(=O)OCC#CI [3-iodo-2-propynyl butylcarbamate (IPBC)] | 10.2 ± 1.9 | 60.4 ± 4.4
17 | O=C(CCCN1CCC(O)(c2ccc(Br)cc2)CC1)c1ccc(F)cc1 [Bromperidol] + CCCCNC(=O)OCC#CI [3-iodo-2-propynyl butylcarbamate (IPBC)] | 64.3 ± 2.1 | 87.3 ± 1.5
18 | CCCN(CCC)CCc1cccc2c1CC(=O)N2 [Ropinirole hydrochloride] + CCCCNC(=O)OCC#CI [3-iodo-2-propynyl butylcarbamate (IPBC)] | 84.8 ± 1.3 | 90.61 ± 0.42
19 | CSc1nc2cc(Cl)c(Oc3cccc(Cl)c3Cl)cc2[nH]1 [Triclabendazole] + CCCCNC(=O)OCC#CI [3-iodo-2-propynyl butylcarbamate (IPBC)] | 66.7 ± 3.2 | 120 ± 6.5
20 | CN1CCN(C2=Nc3cc(Cl)ccc3Nc3ccccc32)CC1 [Clozapine] + CCCCNC(=O)OCC#CI [3-iodo-2-propynyl butylcarbamate (IPBC)] | 65.6 ± 2.7 | 93.8 ± 2.7
21 | Cc1cc(C(C)(C)CC(C)(C)C)ccc1OCCOCC[N+](C)(C)Cc1ccccc1 [Methyl benzethonium chloride] + CCCCNC(=O)OCC#CI [3-iodo-2-propynyl butylcarbamate (IPBC)] | 2.86 ± 0.64 | 2.62 ± 0.1

Row | SMILES | growth yield (40 h) [%] | growth yield (72 h) [%]
22 | OCCN1C[C@H](O)[C@@H](O)[C@H](O)[C@H]1CO [Miglitol] + CCCCNC(=O)OCC#CI [3-iodo-2-propynyl butylcarbamate (IPBC)] | 90.1 ± 9.1 | 93 ± 4.5
23 | CCCCCCCCNC(C)C(O)c1ccc(SC(C)C)cc1 (configuration not stated) [Suloctidil] + CCCCNC(=O)OCC#CI [3-iodo-2-propynyl butylcarbamate (IPBC)] | 5.08 ± 0.32 | 33.1 ± 2.5
24 | CCCCNc1c(C(=O)OCC)c(C)nc2c1cnn2CC [Tracazolate hydrochloride] + CCCCNC(=O)OCC#CI [3-iodo-2-propynyl butylcarbamate (IPBC)] | 21.9 | 53.7 ± 0.21
25 | O=C(O)Cc1sc(-c2ccccc2)nc1-c1ccc(Cl)cc1 [Fentiazac] + CCCCNC(=O)OCC#CI [3-iodo-2-propynyl butylcarbamate (IPBC)] | 25.4 | 77.1 ± 16
26 | CC(C)(S)C(N)C(=O)O (racemic) [D,L-Penicillamine] + CCCCNC(=O)OCC#CI [3-iodo-2-propynyl butylcarbamate (IPBC)] | 94.8 ± 8.4 | 94.2 ± 5.5
27 | O=C(O)c1cn(C2CC2)c2cc(N3CCNCC3)c(F)cc2c1=O [Ciprofloxacin hydrochloride monohydrate] + CCCCNC(=O)OCC#CI [3-iodo-2-propynyl butylcarbamate (IPBC)] | 86.2 ± 8.7 | 91.5 ± 6.3
28 | CCOc1nc2cccc(C(=O)OCc3oc(=O)oc3C)c2n1Cc1ccc(-c2ccccc2-c2noc(=O)[nH]2)cc1 [Azilsartan kamedoxomil] + CCCCNC(=O)OCC#CI [3-iodo-2-propynyl butylcarbamate (IPBC)] | 110 ± 5.1 | 105 ± 2.7
29 | CN[C@@H]1[C@@H](O[C@H]2O[C@H](CO)[C@@H](N)[C@H](O)[C@H]2O)OC2C[C@@H](N)[C@@H](O[C@H]3[C@H](O)[C@@H](O)[C@H](N)C[C@@H]3N)OC2[C@@H]1O (some centres not stated) [Apramycin] + CCCCNC(=O)OCC#CI [3-iodo-2-propynyl butylcarbamate (IPBC)] | 96.6 ± 4.1 | 97.1 ± 1.5
30 | CC(C)(C)CC(C)(C)c1ccc(OCCOCC[N+](C)(C)Cc2ccccc2)cc1 [Benzethonium chloride] + CCCCNC(=O)OCC#CI [3-iodo-2-propynyl butylcarbamate (IPBC)] | 3.18 ± 0.32 | 2.52 ± 0.42
31 | CC(NCCc1ccc(O)cc1)C(O)c1ccc(O)cc1 (configuration not stated) [Ritodrine hydrochloride] + CCCCNC(=O)OCC#CI [3-iodo-2-propynyl butylcarbamate (IPBC)] | 83.07 ± 0.16 | 92.4 ± 0.32
32 | CNCC[C@@H](Oc1ccccc1C)c1ccccc1 [Tomoxetine hydrochloride] + CCCCNC(=O)OCC#CI [3-iodo-2-propynyl butylcarbamate (IPBC)] | 78.31 ± 0.48 | 87.89 ± 0.84
33 | O=C(OCCOCCO)c1ccccc1Nc1cccc(C(F)(F)F)c1 [Etofenamate] + CCCCNC(=O)OCC#CI [3-iodo-2-propynyl butylcarbamate (IPBC)] | 59.2 ± 1.4 | 94.4 ± 2.1
34 | OC(c1cc(C(F)(F)F)nc2c(C(F)(F)F)cccc12)C1CCCCN1 (configuration not stated) [Mefloquine hydrochloride] + CCCCNC(=O)OCC#CI [3-iodo-2-propynyl butylcarbamate (IPBC)] | 74.8 ± 4 | 103 ± 3.4
35 | NC[C@@H]1O[C@H](O[C@H]2[C@@H](O)[C@H](O[C@@H]3[C@@H](O)[C@H](N)C[C@H](N)[C@H]3O[C@H]3O[C@H](CO)[C@@H](O)[C@H](O)[C@H]3N)O[C@@H]2CO)[C@H](N)[C@@H](O)[C@@H]1O [Paromomycin sulfate] + CCCCNC(=O)OCC#CI [3-iodo-2-propynyl butylcarbamate (IPBC)] | 84 ± 7.2 | 86.5 ± 2.2
36 | CCCc1nc(C(C)(C)O)c(C(=O)O)n1Cc1ccc(-c2ccccc2-c2nnn[nH]2)cc1 [Olmesartan] + CCCCNC(=O)OCC#CI [3-iodo-2-propynyl butylcarbamate (IPBC)] | 107 ± 1.3 | 104 ± 1.4
37 | CCCCNc1ccc(C(=O)OCCOCCOCCOCCOCCOCCOCCOCCOCCOC)cc1 [Benzonatate] + CCCCNC(=O)OCC#CI [3-iodo-2-propynyl butylcarbamate (IPBC)] | 77.4 ± 1.1 | 83.27 ± 0.42
38 | O=C(O)Cc1ccc(-c2ccccc2)cc1 [Felbinac] + CCCCNC(=O)OCC#CI [3-iodo-2-propynyl butylcarbamate (IPBC)] | 56.2 ± 4.1 | 91.9 ± 4.6
39 | CCC(=O)O[C@]1(C(=O)SCF)[C@H](C)C[C@H]2[C@@H]3C[C@H](F)C4=CC(=O)C=C[C@]4(C)[C@@]3(F)[C@@H](O)C[C@@]21C [Fluticasone propionate] + CCCCNC(=O)OCC#CI [3-iodo-2-propynyl butylcarbamate (IPBC)] | 101 ± 0.64 | 99.63 ± 0.42
40 | O=C(O)c1ccccc1Nc1cccc(C(F)(F)F)c1 [Flufenamic acid] + CCCCNC(=O)OCC#CI [3-iodo-2-propynyl butylcarbamate (IPBC)] | 29.1 ± 2.1 | 59.05 ± 0.32
41 | CCn1cc(C(=O)O)c(=O)c2cc(F)c(N3CCNC(C)C3)c(F)c21 (configuration not stated) [Lomefloxacin hydrochloride] + CCCCNC(=O)OCC#CI [3-iodo-2-propynyl butylcarbamate (IPBC)] | 87.4 ± 8.3 | 96.3 ± 6.5
